Experimental findings from publication PMC5540273 (PLoS ONE, 2017) are described below.
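Further: KINOMEscan kinase panel screen.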

The assay relates to SRPK2. Particulars: concentration: 1 μM, replicates: in singlicate; n = 1.
`Cc1cccc(-c2nc(-c3ccc(S(C)(=O)=O)cc3)sc2-c2ccncc2)c1`: the “%Inh” value was found to be 0%.

For `CN1c2ccc(CNc3ccc(F)cc3)cc2-c2c(cnn2C)S1(=O)=O`, the “%Inh” value is on record as 21%. Turning to `O=C1Cc2cc(Nc3nc(NCc4cccc(S(=O)(=O)C(F)(F)F)c4)ncc3C(F)(F)F)ccc2N1`, the “%Inh” value was 6%. The same measure for `COc1cc2c(cc1OC[C@@H](O)CO)ncc1c3ccc(C#N)cc3[nH]c21`: 0%; for `COc1ccc(S(=O)(=O)NC2CCN(c3cc(C)nc(Nc4cccc(C#N)c4)n3)CC2)cc1.O=C(O)C(F)(F)F` [GSK1653539]: 0%. For the compound `[2H]C([2H])(c1cccc(C(F)(F)F)c1C)n1ccn2c(=O)nc(N3CCOCC3)cc12` [GSK2336394], the “%Inh” value was found to be 0%. In the case of `Cc1cccc(-c2nc(Nc3ccc4ncsc4c3)c3ccccc3n2)n1` [GW867588] it was 0%; in that of `COc1cc2ncn(-c3cc(OCc4sccc4Cl)c(C(N)=O)s3)c2cc1OC` [GSK448459], 0%; in that of `CCc1ccnc(/C=C/c2n[nH]c3cc(Sc4ccccc4C(=O)NC)ccc23)c1`, 0%. The same measure for `C[C@@H](Oc1cc(-n2cnc3ccc(NC(=O)NC(C)(C)C)cc32)sc1C(N)=O)c1ccccc1Cl` [GSK346294]: 12%. The same measure for `COc1cc2c(cc1OCCN1CCN(C)CC1)ncc1c3ccc(C#N)cc3[nH]c21`: 0%; for `COCCNC(=O)c1ccc(-c2cc(C(=O)NC3CC3)cc(F)c2C)cc1` [GW868318]: 0%; for `COc1cc(Nc2nccc(N3CCC(NC(=O)c4cccc(NC(C)=O)c4)C3)n2)cc(OC)c1OC` (centres unmarked) [GSK1379754]: 0%. Turning to `CN1c2ccc(NCc3ccc(F)cc3)cc2-c2c(cnn2C)S1(=O)=O`, the “%Inh” value is 0%. The same measure for `Cc1nnc(-c2ccc3ncc(-c4ccc(S(C)=O)cc4)n3c2)o1` (centres unmarked): 0%; for `O=C(NCCCN1CCOCC1)c1cccc(Nc2nccc(Nc3ccc(Oc4ccccc4)cc3)n2)c1` [GW663929]: 19%; for `Cc1cccc(Cn2ccn3c(=O)cc(N4CCOCC4)nc23)c1` [GSK2297542]: 0%. In the case of `Nc1nc(-c2ccc3c(N)n[nH]c3c2)cc(N2CCCC2)n1` [GSK2227430] it was 0%; in that of `Fc1ccc(-c2ncn(CCCN3CCOCC3)c2-c2cccnc2)cc1` [SB-211743], 0%. In the case of `O=C(NOCC1CC1)c1ccc(F)c(F)c1Nc1ccc(I)cc1Cl` it was 0%; in that of `NS(=O)(=O)c1cccc(-c2ccc3ncc(N4CCOCC4)nc3c2)c1` [GSK1535721], 0%; in that of `Cn1ccc2ncnc(Oc3ccc(NC(=O)Nc4ccncc4)c(Cl)c3)c21`, 0%. On to `NS(=O)(=O)c1cccc(-c2ccc3nccc(-c4cccc(S(N)(=O)=O)c4)c3c2)c1` [GW867253], for which the “%Inh” value is given as 0%. The same measure for `CCc1nc(-c2cccc(C)c2)c(-c2ccnc(NCc3ccccc3)c2)s1`: 0%; for `O=C(Nc1cccc(-c2nn3ncccc3c2-c2ccnc(Nc3cccc(C(F)(F)F)c3)n2)c1)c1c(F)cccc1F` [GSK299495]: 16%; for `O=c1cc(N2CCOCC2)nc2n(Cc3cccc(F)c3)ccn12` [GSK2297430]: 0%. The same measure for `O=C1NC(=O)C(N2CCc3ccccc32)=C1c1cccc(Cl)c1` [SB-408010]: 9%. In the case of `Cl.Oc1cccc(Nc2ccnc3cc(-c4ccncc4)ccc23)c1` [GW494601] it was 0%; in that of `COc1ccc(COc2cc(-n3cnc4ccccc43)sc2C(N)=O)cc1` [GSK1024304], 0%. In the case of `COc1ccc(Nc2ncc(C#N)c(Nc3ccccc3C(N)=O)n2)cc1N1CCN(C)CC1.Cl` [GSK1558669], the “%Inh” value is 66%. In the case of `Cc1cn2c(=O)cc(N3CCOCC3)nc2n1Cc1cccc(Cl)c1Cl` [GSK2334006], the “%Inh” value turned out to be 0%. The same measure for `N#Cc1c(N2CCOCC2)sc(-c2ccn[nH]2)c1-c1ccc(Cl)cc1`: 0%; for `N#Cc1ccc(-c2cc(-c3c[nH]nc3-c3ccccn3)ccn2)cc1` [GW693028]: 0%. Consider `Cc1nnc(-c2ccc3occ(-c4ccc(C(C)O)cc4)c3c2)o1` (centres unmarked), for which the “%Inh” value is listed as 2%. The same measure for `Cc1c(Cn2c(C)nn3c(=O)cc(N4CCOC(C)C4)nc23)cccc1C(F)(F)F` (centres unmarked) [GSK2344444]: 0%.
